An excerpt weighted towards active compounds, which were near 4.1% of everything screened.
hcDAF12 agonist – activators of H. contortus DAF-12 nuclear receptor; HEK293 hcDAF-12 lit1-tk-luc reporter, luminescence; 0% DMSO, 100% Δ7-dafachronic acid; activation, % at 6.8 µM; hit rate 1.4% among 370,000;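 active means activation above the mean of all tested compounds plus 3 SD, cut at about 5.5% in these data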
ssDAF12 agonist – activates DAF-12 receptor from parasite S. stercoralis. HEK293 ssDAF-12/GRIP1 lit1-tk-luc reporter, luminescence; % of 3 µM dafachronic acid response. activation, % at 6.8 µM. hit rate 1% among 370,000;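 active means activation above the mean over all tested compounds plus 3 SD, cut at about 0.9% in these data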
DAX1 inh-1 – inhibitors of DAX1 repression of SF-1 activated StAR promoter; HEK293T StAR-luciferase reporter, SF-1/DAX-1 repression relief; inhibition, % at 6.8 µM; hit rate 1.1% among 370,000;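 active means inhibition above the mean over all tested compounds plus 3 SD, cut at about 3.6% in these data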;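 further: higher inhibition means more luminescence from relief of DAX-1 repression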
hgDAF12 agonist – activates the H. glycines DAF-12 receptor ligand-binding domain; HEK293 GAL4-hgDAF12 UAS-luciferase reporter, agonist luminescence; normalized to butyrate control; activation, % at 6.8 µM; hit rate 1.8% among 370,000;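 active means activation above a cutoff set at the mean of all screened compounds plus 3 SD, cut at about 10% in these data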
DAX1 inh-2 – NR0B1 (DAX1) inhibition; AID 504766; inhibition, % at 6.75 µM; hit rate 0.99% among 340,000; HEK293 Gal4-DAX1 luciferase reporter, luminescence;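 active means inhibition above the mean over all tested compounds plus 3 SD, cut at about 4.2% in these data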;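 further: inhibition shows as a rise in luminescence from relieved DAX1 repression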
Target sequence (P51843 207-470 limits assumed): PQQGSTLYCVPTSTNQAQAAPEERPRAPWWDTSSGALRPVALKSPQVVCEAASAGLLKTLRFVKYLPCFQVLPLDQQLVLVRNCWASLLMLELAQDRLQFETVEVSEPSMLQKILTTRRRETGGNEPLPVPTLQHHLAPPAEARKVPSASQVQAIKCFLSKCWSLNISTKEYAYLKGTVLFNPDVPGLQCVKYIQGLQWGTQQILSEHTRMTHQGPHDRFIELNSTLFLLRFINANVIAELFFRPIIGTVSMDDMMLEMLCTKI
Large screens that a line does not name were inactive.

O=S1(=O)c2ccc(Br)cc2OC[C@H](Cc2ccccc2)N1Cc1cn(Cc2ccc(F)cc2)nn1	none (no result: DAX1 inh-2)
COc1ccc(Nc2nc(-c3sc(N)nc3C)cs2)cc1	none
CN1C2=N[C@H](c3ccccc3Br)CC(=O)N2/C(=C\c2ccccc2)[C@@H]1c1ccccc1	none (no result: DAX1 inh-1, DAX1 inh-2)
O=C(O)CSc1nnc(NC(=O)c2ccc3c(c2)OCO3)s1	none
COc1ccc(-n2c(COc3ccc(Cl)cc3)nnc2SCc2nc3ccccc3[nH]2)cc1	none (no result: DAX1 inh-2)
Nc1ccc2c(c1)C(=O)c1ccccc1-2	DAX1 inh-2 6.1
COc1ccccc1NS(=O)(=O)c1ccc(C)c(NC(=O)NCCCl)c1	DAX1 inh-2 4.4
CN(C1CCCCC1)S(=O)(=O)c1ccc2c(c1)c(=O)c(C(=O)NCCN1CCCC1)cn2C	none
COC(=O)[C@]12C[C@H](CC(=O)NCc3cccc4ccccc34)C(=O)N(CCc3ccc(OC)c(OC)c3)C1=C[C@H](C(C)C)O[C@@H]2C1CC1	none (no result: DAX1 inh-2)
CC(NC(=O)c1c(O)c2ccccc2n(C)c1=O)c1ccccc1 (stereo not given)	hcDAF12 agonist 6.0
Cc1occc1-c1nnc(SCC(=O)Nc2ccc3ncccc3c2)n1-c1ccccc1	none (no result: DAX1 inh-2)
C/C(=N/NC(=O)CSc1nnc(SCc2ccc(C)cc2)s1)c1cccc(O)c1	none (no result: DAX1 inh-2)
Cc1cc(C(=O)NNS(=O)(=O)c2cccc(Cl)c2)nn1C(C)(C)C	DAX1 inh-2 4.2
CCc1n[nH]c(=S)n1/N=C/c1ccc(N(C)c2ccccc2)cc1	none
Cc1sc(N=Nc2ccc(N(C)C)cc2)[n+]([O-])c1C	DAX1 inh-1 3.7
Cc1cc(C(=O)Nc2ccc(N3CCCCC3)cc2)no1	hgDAF12 agonist 11
O=C(NNC(=S)NC(=O)c1ccccc1)c1ccc(O)cc1	none
Cn1c(N)c(-c2nc3cccnc3n2C)sc1=S	DAX1 inh-2 4.2
CN(CC(=O)Nc1c(Cl)cccc1Cl)C(=O)Cc1ccc(S(=O)(=O)N2CCOCC2)s1	none
CCC[C@H]1[C@@H](NC(=O)c2cccc(C)c2)CC[C@@]23CCCN2C(=O)CCC[C@@H]13	none (no result: DAX1 inh-1, DAX1 inh-2)
Cc1ccc(NC(=O)Cc2n[nH]c(=O)c3ccccc23)cc1S(=O)(=O)N1CCCCCC1	none
O=C(C1CC1)N1CCC(C(O)(c2ccccc2)c2ccccc2)CC1	DAX1 inh-2 5.1
CC(=O)NCCCNc1ccc([N+](=O)[O-])cc1	hcDAF12 agonist 6.1
NC(=S)N/N=C/c1c[nH]c2ccccc12	ssDAF12 agonist 1.8
Cc1ccn2c(C(=O)N/N=C\c3cccs3)c(C)nc2c1	none
COc1ccccc1NC(=O)N(C)C[C@H]1Oc2ncc(Br)cc2C(=O)N([C@H](C)CO)C[C@H]1C	ssDAF12 agonist 1.1, DAX1 inh-2 4.7
NC(=O)C1CC(=O)N(c2ccc(OCc3ccc(Cl)cc3)cc2)C1 (stereo not given)	hgDAF12 agonist 12
CC(Oc1ccccc1)C(=O)NC1=NCCS1 (stereo not given)	DAX1 inh-1 4.0
CCOc1ccc(NC(=O)C(=S)NC2CCCCC2)cc1	none
Clc1cccc(CSc2ncnc3sc4c(c23)CCCC4)c1	none (no result: DAX1 inh-2)
COC(=O)N/N=C(\C)c1ccco1	none (no result: DAX1 inh-2)
O=C(Nc1cc2c(cc1Br)OCCCO2)c1cccnc1	none
COC(=O)CNC(=O)COC(=O)/C=C/c1ccccc1[N+](=O)[O-]	ssDAF12 agonist 2.0
C/C(=N\NC(=O)c1ccn(C)n1)c1ccc(NC(=O)C2CCCC2)cc1	DAX1 inh-2 6.6
O=C(Nc1ccc2nccnc2c1)Nc1ccccc1Cl	hgDAF12 agonist 11
CCC(=O)NC(Cc1ccccc1)c1nc2ccccc2[nH]1 (stereo not given)	DAX1 inh-2 4.2
O=C(N/N=C/CCc1ccccc1)c1ccccc1	hgDAF12 agonist 10.8
O=C(NCCCN1CCOCC1)C(=O)N/N=C/c1ccc(F)cc1	none
O=C(NC1=NCCS1)c1ccccc1	none
Cc1ccc(C(=O)Nc2ccc(N3CCN(S(C)(=O)=O)CC3)cc2)cc1C	none (no result: DAX1 inh-2)
C[N+]1(CCC(=O)c2ccccc2)CCCCC1	ssDAF12 agonist 1.7
O=C(c1ccccc1)c1cccc[n+]1[O-]	DAX1 inh-2 6.2
CCN(CC)c1ccc(NC(=S)Nc2ccc(F)cc2)cc1	hgDAF12 agonist 11.5
O=C(Nc1ccccc1Cl)C1CC(=O)N(c2ccccc2)C1 (stereo not given)	ssDAF12 agonist 1.3 (no result: DAX1 inh-2)
Fc1cccc(/C=N/Nc2nccnc2Cl)c1	hgDAF12 agonist 12.7
Cc1cc(C)n2nc(SCC(=O)Nc3ccc(F)cc3)nc2n1	none
COc1ccc(C2=Nc3ccccc3NC(=O)C2N(C(=O)c2cnc(C)cn2)c2ccc(N3CCOCC3)cc2)cc1 (stereo not given)	DAX1 inh-1 3.7 (no result: DAX1 inh-2)
Cc1cc(C)cc(-n2c(C)cc(C(=O)CSc3nnnn3C)c2C)c1	none
Cc1ccc(-n2nnc(-c3cccnc3)n2)cc1	none
Cc1sc2nc(CN3CCOCC3)nc(NS(=O)(=O)c3ccccc3)c2c1C	DAX1 inh-2 6.3
O=c1c(-c2ccccc2)c[nH]n1-c1cccc([N+](=O)[O-])c1	DAX1 inh-2 8.3
COc1cccc(/C=N/Nc2ccc(Cl)nn2)c1OC	DAX1 inh-2 5.6
COc1ccc2[nH]cc(C(=O)CCl)c2c1	none
COc1ccccc1CNC(=O)c1cc(-c2ccncc2)nc2c(Cl)cccc12	hcDAF12 agonist 6.0
Cn1c(=O)oc2cc(S(=O)(=O)N3CCC(C(=O)N4CCN(c5ccccc5)CC4)CC3)ccc21	none
CCOc1ccc2oc(C(=O)NC(C)(C)CC)c(C)c2c1	hgDAF12 agonist 13
Cn1c(=O)c2nc(Cl)c(-c3ccccc3)nc2n(C)c1=O	none
O=C(Nc1ccc(CN2CCOCC2)cc1)c1ccccc1F	hgDAF12 agonist 12
COc1ccc(OC)c(S(=O)(=O)N2CCC(c3cn4ccccc4n3)CC2)c1	none (no result: DAX1 inh-2)
Cc1ccc(O)c(NC(=O)C2=CC(c3ccco3)=NS(=O)(=O)N2C)c1	none
O=S(=O)(c1ccccc1)c1cnc(-c2cccnc2)nc1-c1ccc(Cl)c(Cl)c1	ssDAF12 agonist 1.6
COc1ccc(C2CC(=O)C(c3ccccc3)=CN2Cc2ccccc2)cc1 (stereo not given)	none (no result: DAX1 inh-2)
